Measurements: PubChem BioAssay (EPA / NIEHS)
More than one record can exist for a structure, and the calls need not agree. Calls of active or inactive are those of the source. Rule for the calls: active = hit-call score of the fitted dose curve at least 0.9, where 1 is the maximum; inactive = score below 0.9.

What was measured:
[1] = ATG_GLI_CIS: Attagene CIS-FACTORIAL HepG2 Assay for human Zinc Finger Protein GLI1 (AID 2282945); settings: HepG2, Attagene cis-factorial reporter mRNA, GLI element; actives raise or lower the signal
In short: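 HepG2 cells transiently transfected with cis-promoter multiplexed reporter units report endogenous transcription factor activity. After 24 h chemical exposure, reporter mRNA was quantified by RT-PCR, 6-FAM labelling, HpaI digestion and capillary electrophoresis, with bidirectional fitting against DMSO.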

[2] = ATG_GRE_CIS: Attagene CIS-FACTORIAL HepG2 Assay for human Glucocorticoid Response Elements (GRE) (AID 2282947); settings: HepG2 GRE cis-reporter, Attagene multiplex mRNA; actives raise or lower the signal
In short: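 Following 24 h chemical exposure of transiently transfected HepG2 cells, total RNA was reverse-transcribed and reporter cDNA amplified, fluorescently labelled and sized by capillary electrophoresis. Signal gain or loss was fitted relative to DMSO vehicle.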

[3] = ATG_ISRE_CIS: Attagene CIS-FACTORIAL HepG2 Assay for human Interferon Regulatory Factor 1 (IRF1) binding to an Interferon-Stimulated Response Element (ISRE) (AID 2282948); settings: HepG2 ISRE cis-reporter (Attagene), mRNA transcription readout; actives raise or lower the signal
In short: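 Transiently transfected HepG2 cells carrying cis-element reporter units, dosed 24 hours. Reporter mRNA quantified by RT-PCR, fluorescent primer extension, HpaI digestion and capillary electrophoresis. Bidirectional fitting relative to DMSO.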

[4] = ATG_M_32_CIS: Attagene CIS-FACTORIAL HepG2 Assay for M32 Transcription Factor (Internal Marker) (AID 2282949); settings: HepG2 Attagene cis-factorial M32 reporter, mRNA; actives raise or lower the signal;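 note: background control marker of the multiplexed CIS panel rather than a real target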
In short: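 Fluorescent capillary electrophoresis peaks of HpaI-digested, FAM-labelled RT-PCR reporter products give the signal. Source: transiently transfected human liver HepG2 cells, 24 h after chemical dosing; bidirectional fitting against DMSO.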

[5] = ATG_M_06_CIS: Attagene CIS-FACTORIAL HepG2 Assay for M06 Transcription Factor (Internal Marker) (AID 2282950); settings: HepG2 Attagene CIS-FACTORIAL M06 internal marker reporter; actives raise or lower the signal
In short: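 Measured 24 h post-dosing in transiently transfected HepG2 cells, this internal-marker endpoint reports reporter mRNA via RT-PCR with fluorescent primer extension and capillary electrophoresis. DMSO served as negative control and baseline for bidirectional fitting.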

[6] = target: Hypoxia-inducible factor 1-alpha (Homo sapiens) (UniProt Q16665); test: ATG_HIF1a_CIS: Attagene CIS-FACTORIAL HepG2 Assay for human Hypoxia Inducible Factor 1 (HIF1A) (AID 2282951); settings: HepG2 Attagene cis-factorial HIF1a reporter transcription; actives raise or lower the signal
Sequence of Hypoxia-inducible factor 1-alpha (Homo sapiens) (Q16665 whole entry, looked up): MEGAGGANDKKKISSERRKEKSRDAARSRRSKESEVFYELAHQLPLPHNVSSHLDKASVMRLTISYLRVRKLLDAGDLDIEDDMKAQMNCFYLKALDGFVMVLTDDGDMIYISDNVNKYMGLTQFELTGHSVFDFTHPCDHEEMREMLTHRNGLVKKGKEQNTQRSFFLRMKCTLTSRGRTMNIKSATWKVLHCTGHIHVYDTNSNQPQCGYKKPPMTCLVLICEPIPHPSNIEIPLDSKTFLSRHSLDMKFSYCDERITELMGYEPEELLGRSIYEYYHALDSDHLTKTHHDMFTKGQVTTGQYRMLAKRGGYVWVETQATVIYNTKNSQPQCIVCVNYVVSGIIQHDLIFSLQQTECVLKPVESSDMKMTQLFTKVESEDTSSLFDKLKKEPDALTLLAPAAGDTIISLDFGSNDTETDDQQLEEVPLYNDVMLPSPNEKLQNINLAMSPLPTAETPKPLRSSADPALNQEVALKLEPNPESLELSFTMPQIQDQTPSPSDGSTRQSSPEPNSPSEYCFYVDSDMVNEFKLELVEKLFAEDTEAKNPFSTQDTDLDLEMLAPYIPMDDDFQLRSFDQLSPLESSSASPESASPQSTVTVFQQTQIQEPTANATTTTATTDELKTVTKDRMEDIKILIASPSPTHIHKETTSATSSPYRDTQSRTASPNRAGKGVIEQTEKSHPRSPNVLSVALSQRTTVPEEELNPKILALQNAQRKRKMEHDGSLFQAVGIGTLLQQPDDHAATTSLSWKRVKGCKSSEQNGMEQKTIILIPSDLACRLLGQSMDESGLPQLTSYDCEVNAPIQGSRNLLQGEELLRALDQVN
In short: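 Cis-element reporter constructs were transiently transfected into HepG2 cells, which were treated for 24 h; reporter RNA was reverse-transcribed, amplified, labelled and resolved by capillary electrophoresis.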

[7] = target: Heat shock factor protein 1 (Homo sapiens) (UniProt Q00613); test: ATG_HSE_CIS: Attagene CIS-FACTORIAL HepG2 Assay for human Heat Shock Transcription Factor 1 (HSE) (AID 2282953); settings: HepG2 HSE cis-reporter, Attagene RNA transcription; actives raise or lower the signal
Sequence of Heat shock factor protein 1 (Homo sapiens) (Q00613 whole entry, looked up): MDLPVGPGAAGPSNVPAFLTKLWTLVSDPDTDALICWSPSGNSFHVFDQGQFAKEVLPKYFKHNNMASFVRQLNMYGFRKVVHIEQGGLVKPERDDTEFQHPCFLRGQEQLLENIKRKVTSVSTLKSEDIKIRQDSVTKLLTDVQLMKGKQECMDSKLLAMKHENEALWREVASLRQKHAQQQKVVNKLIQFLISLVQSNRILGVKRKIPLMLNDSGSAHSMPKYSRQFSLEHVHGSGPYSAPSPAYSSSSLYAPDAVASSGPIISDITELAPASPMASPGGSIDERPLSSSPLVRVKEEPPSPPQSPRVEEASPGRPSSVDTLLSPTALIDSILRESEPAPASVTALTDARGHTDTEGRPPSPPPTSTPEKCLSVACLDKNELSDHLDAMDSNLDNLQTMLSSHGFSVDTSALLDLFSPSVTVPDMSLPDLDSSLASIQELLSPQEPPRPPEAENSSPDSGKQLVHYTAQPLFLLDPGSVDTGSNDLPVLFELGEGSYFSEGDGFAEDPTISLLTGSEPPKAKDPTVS
In short: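 Reporter mRNA induction in HepG2 is measured 24 h after dosing, using transiently transfected multiplexed cis-regulated reporter units. Signal comes from capillary electrophoresis of labelled RT-PCR products, with DMSO as negative control.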

[8] = ATG_MRE_CIS: Attagene CIS-FACTORIAL HepG2 Assay for human Metal Responsive Element (MRE) (AID 2282954); settings: HepG2 MRE cis-reporter transcription, Attagene multiplex; actives raise or lower the signal
In short: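 Step one: transfect HepG2 with cis-regulated reporter units. Step two: dose 24 h. Step three: isolate RNA, RT-PCR, 6-FAM label, HpaI digest, capillary electrophoresis. Fit bidirectionally to DMSO.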

[9] = ATG_PBREM_CIS: Attagene CIS-FACTORIAL HepG2 Assay for human Phenobarbital-responsive Enhancer Module (PBREM) (AID 2282955); settings: HepG2 PBREM cis-reporter, Attagene multiplexed transcription; actives raise or lower the signal
In short: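 Multiplexed cis-reporter readout in human hepatoma HepG2 cells; PBREM-regulated transcript quantified after 24 h exposure by fluorescent RT-PCR fragment analysis. Signal changes up or down fitted relative to DMSO.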

[10] = target: Paired box protein Pax-6 (Homo sapiens) (UniProt P26367); test: ATG_Pax6_CIS: Attagene CIS-FACTORIAL HepG2 Assay for human Paired Box 6 (PAX6) (AID 2282956); settings: HepG2 CIS-FACTORIAL PAX6 reporter transcription, RNA readout; actives raise or lower the signal
Sequence of Paired box protein Pax-6 (Homo sapiens) (P26367 whole entry, looked up): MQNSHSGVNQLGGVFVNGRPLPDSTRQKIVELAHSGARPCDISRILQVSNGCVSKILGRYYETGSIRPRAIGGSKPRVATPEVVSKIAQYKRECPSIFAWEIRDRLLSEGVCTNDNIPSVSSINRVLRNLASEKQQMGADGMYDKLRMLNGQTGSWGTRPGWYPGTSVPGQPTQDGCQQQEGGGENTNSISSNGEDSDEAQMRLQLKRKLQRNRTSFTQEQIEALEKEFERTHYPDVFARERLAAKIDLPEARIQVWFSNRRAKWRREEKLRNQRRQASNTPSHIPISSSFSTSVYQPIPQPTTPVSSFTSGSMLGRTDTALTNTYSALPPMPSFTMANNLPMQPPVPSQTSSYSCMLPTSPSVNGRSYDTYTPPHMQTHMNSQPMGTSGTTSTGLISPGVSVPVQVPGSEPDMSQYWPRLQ
In short: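 HepG2 cells transiently transfected with cis-promoter-driven multiplexed reporter units sensing endogenous transcription factor activity; 24 h chemical exposure. Reporter mRNA quantified by RT-PCR, 6-FAM labelling, HpaI digestion and capillary electrophoresis; bidirectional fit versus DMSO baseline.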

[11] = ATG_PXRE_CIS: Attagene CIS-FACTORIAL HepG2 Assay for human Pregnane X Receptor Element (PXRE) (AID 2282957); settings: HepG2 Attagene CIS-FACTORIAL PXRE reporter, mRNA; actives raise or lower the signal
In short: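 Multiplexed cis-reporter assay in transiently transfected human HepG2 cells; 24 h chemical exposure. Reporter transcripts quantified by RT-PCR with fluorescent labeling and capillary electrophoresis.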

[12] = ATG_RORE_CIS: Attagene CIS-FACTORIAL HepG2 Assay for human RAR-related Orphan Receptor Element (RORE) (AID 2282959); settings: HepG2 Attagene cis-factorial RORE reporter, mRNA; actives raise or lower the signal
In short: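 Transfect HepG2 with MRTUs; treat 24 h; extract RNA; RT with oligo(dT); PCR with reporter-specific primers; 6-FAM primer extension; HpaI digest 2 h at 37 C; capillary electrophoresis. Fit vs DMSO, bidirectional.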

[13] = ATG_Sox_CIS: Attagene CIS-FACTORIAL HepG2 Assay for human SRY-box transcription factor (SOX) (AID 2282960); settings: HepG2 Attagene cis-factorial SOX reporter, mRNA; actives raise or lower the signal
In short: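 Fluorescence-labelled cDNA fragments from reporter transcripts, sized by CE, give the signal. Cells: HepG2, transiently transfected with cis-regulated reporter units. Exposure 24 h; DMSO negative control; bidirectional curve fitting.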

[14] = target: Transcription factor Sp1 (Homo sapiens) (UniProt P08047); test: ATG_Sp1_CIS: Attagene CIS-FACTORIAL HepG2 Assay for human Specificity Protein 1 (Sp1) (AID 2282961); settings: HepG2 Sp1 cis-reporter transcription, actives raise or lower the signal
Sequence of Transcription factor Sp1 (Homo sapiens) (P08047 whole entry, looked up): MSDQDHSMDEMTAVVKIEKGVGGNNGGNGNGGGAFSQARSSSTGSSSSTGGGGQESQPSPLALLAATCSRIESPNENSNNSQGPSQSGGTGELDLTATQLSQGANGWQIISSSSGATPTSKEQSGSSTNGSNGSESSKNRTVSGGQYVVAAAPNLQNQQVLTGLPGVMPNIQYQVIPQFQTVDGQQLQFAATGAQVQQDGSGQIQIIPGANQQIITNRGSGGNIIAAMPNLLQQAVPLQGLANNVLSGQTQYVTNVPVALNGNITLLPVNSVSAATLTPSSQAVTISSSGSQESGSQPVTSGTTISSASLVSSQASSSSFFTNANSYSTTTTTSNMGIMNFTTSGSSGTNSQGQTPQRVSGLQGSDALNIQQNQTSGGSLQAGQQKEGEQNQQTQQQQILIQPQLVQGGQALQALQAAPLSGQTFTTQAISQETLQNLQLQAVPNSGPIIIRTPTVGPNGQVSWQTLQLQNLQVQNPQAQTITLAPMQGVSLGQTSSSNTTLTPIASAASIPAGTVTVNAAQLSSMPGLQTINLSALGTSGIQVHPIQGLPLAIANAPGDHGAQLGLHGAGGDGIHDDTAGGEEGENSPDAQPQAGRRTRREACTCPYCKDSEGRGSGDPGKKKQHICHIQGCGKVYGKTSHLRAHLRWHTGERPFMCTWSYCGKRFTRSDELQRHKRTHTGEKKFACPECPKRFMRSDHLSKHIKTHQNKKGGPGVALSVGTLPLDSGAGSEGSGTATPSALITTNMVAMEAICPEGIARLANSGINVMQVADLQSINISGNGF
In short: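 Chemicals are dosed onto HepG2 cells transfected with multiple cis-promoter reporter constructs, and after 24 h reporter RNA is reverse-transcribed, PCR-amplified and resolved by capillary electrophoresis for fluorescence quantitation; activity is scored up or down against DMSO.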

[15] = ATG_SREBP_CIS: Attagene CIS-FACTORIAL HepG2 Assay for human Sterol Regulatory Element Binding (SREBP) (AID 2282962); settings: HepG2 Attagene cis-factorial SREBP reporter, mRNA; actives raise or lower the signal
In short: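 HepG2 cells transiently transfected with multiplexed cis-promoter reporter units sensing endogenous transcription factors; reporter mRNA measured 24 h after dosing by RT-PCR, 6-FAM labeling, HpaI digestion and capillary electrophoresis. Bidirectional fit versus DMSO.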

[16] = target: Signal transducer and activator of transcription 3 (Homo sapiens) (UniProt P40763); test: ATG_STAT3_CIS: Attagene CIS-FACTORIAL HepG2 Assay for human Signal Transducer and Activator of Transcription 3 (STAT3) (AID 2282963); settings: HepG2, Attagene cis-factorial STAT3 reporter transcription; actives raise or lower the signal
Sequence of Signal transducer and activator of transcription 3 (Homo sapiens) (P40763 whole entry, looked up): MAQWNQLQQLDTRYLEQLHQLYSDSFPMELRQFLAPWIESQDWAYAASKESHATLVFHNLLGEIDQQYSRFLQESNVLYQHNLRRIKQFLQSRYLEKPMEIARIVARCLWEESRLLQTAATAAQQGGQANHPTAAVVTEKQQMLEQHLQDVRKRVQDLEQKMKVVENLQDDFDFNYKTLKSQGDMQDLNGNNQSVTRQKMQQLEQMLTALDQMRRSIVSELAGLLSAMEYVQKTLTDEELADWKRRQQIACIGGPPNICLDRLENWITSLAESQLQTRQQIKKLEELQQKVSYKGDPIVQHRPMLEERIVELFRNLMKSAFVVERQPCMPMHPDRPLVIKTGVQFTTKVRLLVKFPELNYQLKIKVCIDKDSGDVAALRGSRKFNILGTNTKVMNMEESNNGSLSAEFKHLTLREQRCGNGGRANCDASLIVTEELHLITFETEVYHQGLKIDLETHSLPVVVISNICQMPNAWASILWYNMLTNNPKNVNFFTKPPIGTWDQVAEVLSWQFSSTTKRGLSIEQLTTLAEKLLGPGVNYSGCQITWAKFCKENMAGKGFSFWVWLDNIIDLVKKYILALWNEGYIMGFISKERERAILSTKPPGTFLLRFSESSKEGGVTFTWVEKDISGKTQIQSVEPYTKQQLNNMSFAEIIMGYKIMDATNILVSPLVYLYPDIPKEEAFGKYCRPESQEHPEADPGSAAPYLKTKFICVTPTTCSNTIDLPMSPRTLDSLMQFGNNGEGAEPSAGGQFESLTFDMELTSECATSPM
In short: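 Transcript-level reporter assay. HepG2 transient MRTU transfection, 24 h exposure, fluorescence detection after RT-PCR and CE; DMSO baseline.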

[17] = ATG_TA_CIS: Attagene CIS-FACTORIAL HepG2 Assay for human TA Basal Promoter (AID 2282964); settings: HepG2 Attagene CIS-factorial TA basal promoter reporter; actives raise or lower the signal
In short: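 Cis-factorial format in HepG2: reporters report endogenous factors, not chimeric Gal4 fusions. After 24 h treatment, reporter transcripts were measured by RT-PCR-capillary electrophoresis fluorescence, analysed bidirectionally versus DMSO.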

[18] = ATG_PPRE_CIS: Attagene CIS-FACTORIAL HepG2 Assay for human Peroxisome Proliferator-activated Response Element (PPRE) (AID 2282958); settings: HepG2 PPRE cis-element reporter, Attagene transcription factor profiling; actives raise or lower the signal
In short: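 DMSO served as negative control and baseline for bidirectional curve fitting. Signal came from PPRE-regulated reporter mRNA in HepG2 cells, measured 24 h post-dosing by RT-PCR, 6-FAM primer extension and capillary electrophoresis.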

Measured: AC50

c1ccc2c(c1)-c1cccc3c1c-2cc1ccccc13
inactive: [1] | [2] | [3] | [4] | [5] | [6] | [7] | [8] | [9] | [10] | [11] | [12] | [13] | [14] | [15] | [16] | [17]
active: [6] 4.67 µM

O=C(O)CO
not listed: [2]
inactive: all other assays above

CCCCCCCCN(C)C
not listed: [7] | [9] | [18]
inactive: all other assays above

CC(=O)c1ccccc1
not listed: [2] | [12]
inactive: all other assays above

C[C@]12C=CC(=O)C=C1CC[C@H]1[C@@H]3C[C@@H](O)[C@](O)(C(=O)CO)[C@@]3(C)C[C@H](O)[C@@]12F
active: [2] 0.14 µM
not listed: [9]
inactive: all other assays above

NC(N)=O
not listed: [2] | [18]
inactive: all other assays above

Cn1cc[nH]c1=S
not listed: [2] | [6] | [18]
inactive: all other assays above
